About 2,700 (4%) of roughly 68,000 compounds showed an effect of 50% or more. The entries come from a sample that favours strong results as a whole.
tested on: Plasmodium berghei; assay: Screen against P. berghei liver stage (PbLuc), transformed with Luciferase, at 2uM; type: functional, HepG2; settings: tested at 2 uM

SMILES | INHIBITION [%]
CS(=O)(=O)NCc1ncn2c1CN(CCN1CCCC1)CCC2 | 10.64
Cc1noc(C)c1CN1CCC(N(C)Cc2nnc(C3CC3)n2C)C1 (stereo unspecified) | -37.68
CC(C)NC(=O)N(C)C(c1cccc(F)c1)c1ccccn1 (stereo unspecified) | -30.55
CC(C)n1[nH]c(=O)c2c1NC(=O)CSC2c1cccc(OCC(N)=O)c1 (stereo unspecified) | 9.29
O=C(C1CC1)N1CCC[C@]2(C[C@@H](OCc3ccncc3)CO2)C1 | 2.4
Cc1nonc1CN(C)Cc1nc(-c2ccccc2Cl)oc1C | 51.96
O=C(NC[C@H]1C[C@@H]2CN(C(=O)c3ccno3)C[C@@H]2O1)C1CCC1 | 55.52
O=C(c1ccc(F)c(F)c1)N1CCC(Cn2cc(CO)nn2)CC1 | 20.91
Cc1cnn(CC2CCCN2C(=O)c2sccc2C#N)c1 (stereo unspecified) | 16.25
O=C(NCC1CC1)C1CN(c2ncccn2)Cc2ccnn2C1 (stereo unspecified) | 64.37
CN(C(=O)CC1=CCCCC1)C1CCCN(C2Cc3ccccc3C2)C1 (stereo unspecified) | -12.75
Cc1ncc(C(=O)N2CCCC2(C)C(=O)N2CCOCC2)c(C)n1 (stereo unspecified) | -14.73
CCOc1ccccc1OC1CCN(C(=O)c2cnns2)CC1 | 73.34
COc1cc(-c2nc3c([nH]2)CCCNC3=O)ccc1OC(C)C | -20.6
Cc1nc(C)c2c(n1)CCN(C(=O)C1(C#N)CC1)CC2 | 89.37
O=C1NCCN1C1CCCN(Cc2nnc(-c3ccc(F)cc3)o2)C1 (stereo unspecified) | -43.47
CC1COCCN1C(=O)COc1ccc(Oc2ccccn2)cc1 (stereo unspecified) | 41.88
CCc1cnc(CNC(=O)NC2CC(C)(C)OC2(C)C)s1 (stereo unspecified) | -1.45
Cc1cc(C)cc(C(C)NCc2nnc(C)s2)c1 (stereo unspecified) | 38.67
c1ccc(OC2CCCC2)c(CNC2CCc3ncnn3C2)c1 (stereo unspecified) | -12.48
COc1nc2ccn(CCNc3cc(C)ccn3)c(=O)c2cc1C#N | 55.39
COC(=O)c1cc2n(n1)CCCN(C(=O)Cc1c[nH]c3ccccc13)C2 | 19.27

SMILES | INHIBITION [%]
Cc1cc(C)c2c(OCC(=O)N(C)CC(=O)NC(C)C)nn(C)c2n1 | 44.95
CC(C)C(=O)NS(=O)(=O)c1ccc(F)c(C(F)(F)F)c1 | 18.82
CSCCCN1CCC(c2nnc(Cn3ccnc3)n2C2CC2)CC1 | 54.29
CSCCC(NC(N)=O)C(=O)NCc1cnn(-c2ccccc2)c1 (stereo unspecified) | -12.03
O=S1(=O)COCCN1Cc1ccc(Cl)c(Cl)c1 | -31.95
Cn1c(=O)oc2cc(Nc3ncc(C#N)cc3Cl)ccc21 | 53.13
COCCN1C(=O)CCC12CCCN(Cc1ccccc1F)C2 (stereo unspecified) | 7.88
COCCNc1c(-c2ccc(C)cc2)c(=O)c1=O | -21.29
O=C(c1ccccc1)N1CCCC2(CCN2Cc2cccc(F)c2)C1 (stereo unspecified) | 29.03
COc1c(CNC2CCN(C(C)(C)C)CC2)c(C(C)C)nn1C | 51.19
COc1ccc2c(c1)CN(Cc1ccco1)C(=O)CCN2CC(C)(C)O | -35.52
Cc1ccc(S(=O)(=O)N(C)CC(C)O)c(F)c1 (stereo unspecified) | 56.69
Nc1nccnc1CC1CCCN(Cc2ccnc3ccccc23)C1 (stereo unspecified) | 13.02
Cc1cc(C)n(CC2CCCN2C(=O)c2ccc3c(c2)OCCO3)n1 (stereo unspecified) | 4.07
Cc1ncncc1-c1ccnc(N(C)C)n1 | 22.5
CSC1(CNc2ccc(Br)cn2)CCOCC1 | 30.06
CCOC(=O)[C@]12CCCN(Cc3cccs3)C[C@H]1CN(C(C)C)C2 | -10.41
CN(Cc1nnc(-c2ccco2)o1)C1CCCN(c2cccnn2)C1 (stereo unspecified) | 53.03
CCCc1cc(NC2CCc3nc(C(C)C)nn3C2)n2ncnc2n1 (stereo unspecified) | -43.09
CN1CCCC1CCn1ccnc1-c1ccc2ccccc2n1 (stereo unspecified) | 5.55
NC(=O)COc1ccc(CN2CCNC(C(=O)NC3CC3)C2)cc1Cl (stereo unspecified) | 32.69
OCc1ccc(CNc2ccccc2CN2CCC(O)CC2)o1 | 5.02

SMILES | INHIBITION [%]
CCOc1ncccc1NC(=O)Nc1c(C)nn(C(C)C)c1C | -10.87
O=C1OC2(CCN(CC3CCCO3)CC2)CN1CCc1ccccc1 (stereo unspecified) | -38.59
COc1ccc2c(c1)nc1n2[C@@H](CNCc2nccs2)COC1 | 24.42
CN(Cc1nc2c(cnn2C)c(=O)[nH]1)Cc1ccco1 | 27.5
CCC(C)(C)n1nnnc1C(c1cccs1)N1CCc2ccccc2C1 (stereo unspecified) | 36.24
Cc1cc(NC(=O)C(C)C)n(-c2nc(C)c(C)c(=O)[nH]2)n1 | 27.11
COc1ccccc1CC(=O)N1CCC(NCc2cccnc2)CC1 | -135.87
FC(F)Oc1ccc(NCc2nc(C3CC3)no2)c(OC(F)F)c1 | -35.14
N#Cc1ccc(CNc2ncc(C#N)cc2Cl)cc1 | 51.88
CCc1nc(CN2CCCN(C(=O)C3CCOCC3)CC2)cs1 | -17.37
CN(C)c1nccc(N(C)C2CCCCC2)n1 | 38.67
CCOC(=O)C1(Cc2ccccc2-c2ccccc2OC)CCNCC1 | 29.68
Cc1noc(CCCC(=O)Nc2cc(C(F)(F)F)c[nH]c2=O)n1 | -30.49
Cc1ccccc1-c1cc(C(=O)NCCN2CCCS2(=O)=O)[nH]n1 | 36.65
CC(Cn1cc(Br)cn1)C(=O)Nc1ccc(Br)cn1 (stereo unspecified) | -84.37
CSCCC(Nc1nc(C)cc(C)n1)C(=O)NCC1CCOCC1 (stereo unspecified) | 0.62
O=C(C1CCCC1)N1C[C@@H]2CCN(c3cccnc3)C[C@@H]2C1 | -3.25
CCOc1ncnc2c1CCN(c1cc(C(F)(F)F)ncn1)CC2 | -17.38
O=C(NCC1Cn2nnc(-c3ccoc3)c2CO1)c1ccc[nH]1 (stereo unspecified) | 12.21
Cc1cc(CN2CCN(CC(O)c3ccc4c(c3)OCO4)CC2)no1 (stereo unspecified) | -19.1
CCCS(=O)(=O)N1C[C@@H](c2nc(C)no2)C[C@H]2OCC[C@H]21 | -27.12
COc1ccccc1OCCC(=O)NCc1ncc(C)c(OC)c1C | 40.51

SMILES | INHIBITION [%]
CNC(=O)C1(CCCc2ccncc2)CCCN1 (stereo unspecified) | -0.51
Cc1cc2n(n1)CCN(c1nc(N(C)C)nc3c1CCNC3)C2 | 15.46
CCn1nccc1CNC(=O)C1CCCC1 | -56.08
COC(=O)C(c1cc(F)ccc1F)N(C)C(=O)c1ccnc(C)n1 (stereo unspecified) | -12.91
CC(C)Oc1ncc(C(=O)N2CCC(N(C)C)CC2)cc1Cl | 55.36
CC(O)CNC(=O)NCc1cccnc1OC1CCCC1 (stereo unspecified) | 59.73
c1ccc(NC[C@@H]2CCC[C@@H]3CN(Cc4csnn4)C[C@@H]32)nc1 | 24.51
CCOCCN1CCN(CC(O)c2cc(Cl)ccc2Cl)CC1 (stereo unspecified) | 50.61
CN(C)C(C(=O)N1CCN(CCn2cccc2)CC1)c1ccc(F)cc1 (stereo unspecified) | 31.51
Cn1cc(CC(=O)N2CCCC(n3cncn3)C2)cn1 (stereo unspecified) | 38.76
O=C1NCCCc2c1oc1ccc(O)c(CN3CCOCC3)c21 | 10.49
Cc1noc(C)c1CN1CCc2ncnc(-c3ccoc3)c2CC1 | -15.88
COc1cc(F)c(-n2cnc(CCNC(C)=O)c2)cc1F | 60.13
CCN(CC)C(=O)c1ccc(Cl)c(NC(=O)c2cnc(C)cn2)c1 | 20.71
Cc1ccccc1CN1CCN(Cc2nccn2C)CC1 | 20.28
COc1ccc(CNCc2ccnc(N3CCCCC3)c2)cc1OC | 30.91
Cc1cccc(CN2C[C@@H]3CN(C(=O)c4cnoc4C)C[C@@H]3C2=O)n1 | 35.89
O=C(c1ccoc1)N1CCO[C@]2(CCC[C@@H]2COCc2ccncc2)C1 | 35.48
CC(=O)N1CCO[C@@H]2CN(S(=O)(=O)c3ccc(C)cc3)CC[C@@H]2C1 | -24.35
CC[C@H](CO)NC(=O)c1coc(COc2ccccc2F)n1 | -9.75
CCn1ccnc1CN1CCN(C(C)C(=O)NCc2ccco2)CC1 (stereo unspecified) | -17.18
CN(C)CCN1CC(C(=O)NCc2cn3cccnc3n2)CC1=O (stereo unspecified) | 11.37

SMILES | INHIBITION [%]
Cc1cnn(CC2CCCN2CC(=O)Nc2nc(C)cs2)c1 (stereo unspecified) | -54.73
Cc1cnc(NC2CCN(CC(=O)Nc3ccccc3)CC2)nc1C | 76.82
CC(CCNC(=O)NCCc1ccncc1)c1ccccc1 (stereo unspecified) | 54.29
O=C(Cc1ccc2c(c1)OCO2)N1CCCN(c2ccccc2)CC1 | -50.86
CCOCCN1CCN(Cc2nnc(C3CC3)o2)CC1 | 51.7
O=C(NCCc1cc(N2CCOCC2)nc(NC2CC2)n1)C1CC1 | 38.45
Cc1cnn(C2CCCN(C(=O)c3sccc3-n3cnnn3)C2)c1 (stereo unspecified) | 51.21
CC(C)S(=O)(=O)NC(=O)c1cc(-c2cccc(Cl)c2)no1 | 38.67
Clc1cnc(NCc2ccccc2N2CCOCC2)nc1 | -2.35
CC(=O)Nc1cc(C(=O)N2CCOCC2c2ccc(C)o2)ccc1F (stereo unspecified) | 44.99
CC(C)OCCC(=O)Nc1c(-c2ccc(F)cc2)ncn1C | 6.47
COc1c(CNCc2ccnc(N(C)C)c2)c(C(C)C)nn1C | 18.85
Cn1cccc1C(=O)N[C@H]1CN(Cc2ccoc2)[C@@H]2CCCO[C@H]12 | 56.76
CCn1cc(-c2nn3c(C(F)(F)F)nnc3s2)cn1 | -21.49
CCCC(=O)Nc1ccc(CC(=O)N(CC)CC2CCCCO2)cc1 (stereo unspecified) | -5.44
C=c1ccoc1=C1NN=C(CNCC2CCCN2c2cccnn2)O1 (stereo unspecified) | -10.6
CCc1c(C)nc2ccccc2c1N1CCC(C(=O)NC)CC1 | 5.28
Cc1ccnc(NC(=O)c2ccc(C)o2)c1 | -4.26

From ChEMBL document CHEMBL4513216, “Probing the Open Global Health Chemical Diversity Library for Multistage-Active Starting Points for Next-Generation Antimalarials” (ACS Infect Dis, 2020)
